In PubChem BioAssay AID1159580 (chemical genetic matrix, 2015):
The whole screen tested about 5,500 compounds, of which about 2,000 (36%) were called active. Inconclusive results (about 18%) are left out. Cut-off read from the data, not from the text of the source: active = normalized growth mostly below about 0.91 (no sharp cut-off); inconclusive = no clear call, values can overlap the other calls; inactive = mostly above about 0.92. The list shows a part of the results.

Test: chemical genetic growth profiling, strain panel (AID 1159580);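 note: tested at 20 µM; growth read once vehicle control cultures reached saturation at 30 °C; 1 = growth at the plate median or of vehicle wells; lower values mean less growth of the strain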
Settings: growth OD

Measured: normalized growth

O=C1C=CC2=C3c4cc(O)c(O)cc4CC3(O)COC2=C1O (centres undefined)
inactive: S. cerevisiae deletion strains, locus YJR043C, strain POL32, hits give low values 0.868 | S. cerevisiae deletion strains, locus YJR066W, strain TOR1, hits give low values 0.953 | S. cerevisiae deletion strains, locus YJR075W, strain HOC1, hits give low values 0.981 | S. cerevisiae deletion strains, locus YKL068W, hits give low values 1.02 | S. cerevisiae deletion strains, locus YKL085W, strain MDH1 (second series), hits give low values 1.02 | S. cerevisiae deletion strains, locus YKL085W, strain MDH1, hits give low values 1.02 | S. cerevisiae deletion strains, locus YKL160W, strain elf1, hits give low values 1.01 | S. cerevisiae deletion strains, locus YKR001C, strain vps1, hits give low values 1.06 | S. cerevisiae deletion strains, locus YKR026C, strain gcn3, hits give low values 1.05 | S. cerevisiae deletion strains, locus YKR091W, strain srl3, hits give low values 1.04 | S. cerevisiae deletion strains, locus YLL001W, strain dnm1, hits give low values 1 | S. cerevisiae deletion strains, locus YLL026W, hits give low values 1.02 | S. cerevisiae deletion strains, locus YLL041C, strain sdh2, hits give low values 1.02 | S. cerevisiae deletion strains, locus YLR027C, strain aat2, hits give low values 1.01 | S. cerevisiae deletion strains, locus YLR039C, strain RIC1, hits give low values 0.848 | S. cerevisiae deletion strains, locus YLR058C, strain SHM2, hits give low values 0.92 | S. cerevisiae deletion strains, locus YLR102C, strain apc9, hits give low values 1.03 | S. cerevisiae deletion strains, locus YLR113W, strain HOG1, hits give low values 1.06 | S. cerevisiae deletion strains, locus YLR221C, strain rsa3, hits give low values 0.992 | S. cerevisiae deletion strains, locus YLR258W, strain gsy2, hits give low values 0.996 | S. cerevisiae deletion strains, locus YLR262C, strain YPT6 (second series), hits give low values 0.875 | S. cerevisiae deletion strains, locus YLR262C, strain YPT6, hits give low values 0.931 | S. cerevisiae deletion strains, locus YLR268W, strain sec22, hits give low values 1.01 | S. cerevisiae deletion strains, locus YLR320W, strain mms22, hits give low values 1.04 | S. cerevisiae deletion strains, locus YLR330W, strain CHS5, hits give low values 1.01 | S. cerevisiae deletion strains, locus YLR342W, strain FKS1 (second series), hits give low values 0.86 | S. cerevisiae deletion strains, locus YLR342W, strain FKS1, hits give low values 0.994 | S. cerevisiae deletion strains, locus YLR357W, strain rsc2, hits give low values 0.88 | S. cerevisiae deletion strains, locus YLR370C, strain arc18, hits give low values 0.977 | S. cerevisiae deletion strains, locus YLR371W, strain rom2, hits give low values 0.96 | S. cerevisiae deletion strains, locus YLR384C, strain iki3, hits give low values 1.02 | S. cerevisiae deletion strains, locus YLR418C, strain cdc73, hits give low values 0.954 | S. cerevisiae deletion strains, locus YML016C, strain PPZ1, hits give low values 0.938 | S. cerevisiae deletion strains, locus YML032C, strain rad52, hits give low values 1.05 | S. cerevisiae deletion strains, locus YML120C, strain ndi1, hits give low values 1.02 | S. cerevisiae deletion strains, locus YML124C, strain tub3, hits give low values 1.03 | S. cerevisiae deletion strains, locus YMR078C, strain ctf18, hits give low values 1.05 | S. cerevisiae deletion strains, locus YMR125W, strain sto1, hits give low values 1.11 | S. cerevisiae deletion strains, locus YMR129W, hits give low values 1.03 | S. cerevisiae deletion strains, locus YMR205C, strain PFK2, hits give low values 1.05 | S. cerevisiae deletion strains, locus YMR223W, strain ubp8, hits give low values 1.01 | S. cerevisiae deletion strains, locus YMR263W, strain SAP30, hits give low values 0.965 | S. cerevisiae deletion strains, locus YMR307W, strain GAS1, hits give low values 0.815 | S. cerevisiae deletion strains, locus YNL067W, strain RPL9B, hits give low values 0.956 | S. cerevisiae deletion strains, locus YNL071W, strain lat1, hits give low values 1.04 | S. cerevisiae deletion strains, locus YNL183C, strain NPR1, hits give low values 0.983 | S. cerevisiae deletion strains, locus YNL233W, strain BNI4, hits give low values 0.97 | S. cerevisiae deletion strains, locus YNL248C, strain rpa49, hits give low values 1.03 | S. cerevisiae deletion strains, locus YNL250W, strain rad50, hits give low values 1 | S. cerevisiae deletion strains, locus YNL271C, strain bni1, hits give low values 1.01 | S. cerevisiae deletion strains, locus YNL298W, strain CLA4, hits give low values 1.01 | S. cerevisiae deletion strains, locus YNL307C, strain MCK1, hits give low values 1.02 | S. cerevisiae deletion strains, locus YNL322C, strain KRE1 (second series), hits give low values 1.05 | S. cerevisiae deletion strains, locus YNR049C, strain mso1, hits give low values 1.05 | S. cerevisiae deletion strains, locus YNR052C, strain pop2, hits give low values 1.01 | S. cerevisiae deletion strains, locus YOL012C, strain htz1 0.462 | S. cerevisiae deletion strains, locus YOL147C, strain pex11, hits give low values 1.03 | S. cerevisiae deletion strains, locus YOR001W, strain rrp6, hits give low values 1.01 | S. cerevisiae deletion strains, locus YOR061W, strain CKA2, hits give low values 0.977 | S. cerevisiae deletion strains, locus YOR069W, strain VPS5, hits give low values 0.992 | S. cerevisiae deletion strains, locus YOR070C, strain gyp1, hits give low values 0.969 | S. cerevisiae deletion strains, locus YOR080W, strain dia2, hits give low values 1.04 | S. cerevisiae deletion strains, locus YOR083W, strain WHI5, hits give low values 0.965 | S. cerevisiae deletion strains, locus YOR136W, strain idh2, hits give low values 1.05 | S. cerevisiae deletion strains, locus YOR144C, strain elg1, hits give low values 1.03 | S. cerevisiae deletion strains, locus YOR184W, strain ser1, hits give low values 1.04 | S. cerevisiae deletion strains, locus YOR231W, strain MKK1, hits give low values 1.02 | S. cerevisiae deletion strains, locus YOR265W, strain rbl2, hits give low values 1.02 | S. cerevisiae deletion strains, locus YOR270C, strain vph1, hits give low values 0.956 | S. cerevisiae deletion strains, locus YOR290C, strain snf2, hits give low values 0.985 | S. cerevisiae deletion strains, locus YOR316C, strain cot1, hits give low values 1.04 | S. cerevisiae deletion strains, locus YPL078C, strain atp4, hits give low values 1.01 | S. cerevisiae deletion strains, locus YPL106C, strain sse1, hits give low values 0.99 | S. cerevisiae deletion strains, locus YPL240C, strain hsp82, hits give low values 1.03 | S. cerevisiae deletion strains, locus YPL241C, strain CIN2, hits give low values 0.994 | S. cerevisiae deletion strains, locus YPL256C, strain CLN2, hits give low values 1.05 | S. cerevisiae deletion strains, locus YPR119W, strain clb2, hits give low values 1.02 | S. cerevisiae deletion strains, locus YPR141C, strain kar3, hits give low values 1.01 | S. cerevisiae deletion strains, locus YPR163C, strain tif3, hits give low values 1.02 | S. cerevisiae deletion strains, locus YPR167C, strain met16, hits give low values 1.04 | S. cerevisiae deletion strains, strain wtn01, hits give low values 1.03
active: S. cerevisiae deletion strains, locus YKL009W, strain mrt4, hits give low values 1.16 [resistant] | S. cerevisiae deletion strains, locus YKL190W, strain CNB1, hits give low values 0.908 | S. cerevisiae deletion strains, locus YMR058W, strain fet3, hits give low values 0.611 | S. cerevisiae deletion strains, locus YNL128W, strain TEP1, hits give low values 0.845 | S. cerevisiae deletion strains, locus YNL209W, strain ssb2, hits give low values 0.831 | S. cerevisiae deletion strains, locus YOR106W, strain vam3, hits give low values 0.811 | S. cerevisiae deletion strains, locus YPL051W, strain arl3, hits give low values 0.884 | S. cerevisiae strains, strain wild type, hits give low values 0.814
